# Experiments:
# Assay in all cases: DAPPL (digital affinity profiling via proximity ligation, sequencing); 10 mM Tris-HCl pH 7.5, 50 mM NaCl, 1 mM DTT, 4% glycerol, room temperature, 30 min; GST-TFs on glutathione beads, 16-mer random dsDNA library, 0.1% formaldehyde crosslink after washing; high values mean tight binding
# FLI1 = biological target: T1, FLI1 (Homo sapiens, UniProt Q01543 1-452); settings: protein: recombinant; tags: N-terminal GST; dsDNA, one strand shown
# T1 sequence: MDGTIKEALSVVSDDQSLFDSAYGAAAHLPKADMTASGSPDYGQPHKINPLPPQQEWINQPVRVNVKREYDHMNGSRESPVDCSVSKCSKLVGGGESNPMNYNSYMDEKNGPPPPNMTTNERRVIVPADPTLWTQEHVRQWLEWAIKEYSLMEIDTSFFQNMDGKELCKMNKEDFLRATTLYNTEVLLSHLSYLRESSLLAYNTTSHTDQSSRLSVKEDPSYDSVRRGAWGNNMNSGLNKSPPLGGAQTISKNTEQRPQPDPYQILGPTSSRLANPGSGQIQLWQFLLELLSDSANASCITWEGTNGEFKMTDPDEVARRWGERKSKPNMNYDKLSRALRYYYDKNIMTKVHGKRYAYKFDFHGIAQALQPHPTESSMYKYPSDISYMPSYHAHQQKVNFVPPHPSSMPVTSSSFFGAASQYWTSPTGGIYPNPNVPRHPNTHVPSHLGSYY
# Method in brief: (§1)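 Human transcription factors fused to GST were expressed in yeast, captured on glutathione beads, given DNA barcodes and pooled with a GST-only negative control. Pools were incubated with 200 nmole of a 16-mer random double-stranded DNA library in Tris/NaCl/DTT/glycerol buffer at room temperature for 30 min. They were then washed, crosslinked with 0.1% formaldehyde, proximity-ligated (BsaI/T4 ligase, 1 h, 37 °C), PCR-amplified and sequenced on an Illumina NextSeq500. Binding signal is each 6-mer's read frequency for a factor divided by its frequency for the GST control.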
# ELK1 = biological target: T2, ELK1 (Homo sapiens, UniProt P19419 1-428); settings: protein: recombinant; tags: N-terminal GST; dsDNA, one strand shown
# T2 sequence: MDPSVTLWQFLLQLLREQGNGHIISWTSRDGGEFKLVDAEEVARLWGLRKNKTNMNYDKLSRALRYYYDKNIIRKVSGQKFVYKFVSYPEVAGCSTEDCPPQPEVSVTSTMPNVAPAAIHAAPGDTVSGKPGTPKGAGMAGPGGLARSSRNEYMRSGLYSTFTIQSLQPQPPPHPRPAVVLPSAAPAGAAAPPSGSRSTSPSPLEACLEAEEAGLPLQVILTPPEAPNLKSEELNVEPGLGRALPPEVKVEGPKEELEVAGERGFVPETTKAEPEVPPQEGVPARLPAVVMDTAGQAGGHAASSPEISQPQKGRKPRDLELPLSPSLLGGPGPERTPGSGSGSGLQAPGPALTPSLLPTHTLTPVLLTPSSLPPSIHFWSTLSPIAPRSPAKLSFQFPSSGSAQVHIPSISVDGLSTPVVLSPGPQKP
# Method in brief: as §1
# GABPA = biological target: T3, GABPA (Homo sapiens, UniProt Q06546 1-454); settings: protein: recombinant; tags: N-terminal GST; dsDNA, one strand shown
# T3 sequence: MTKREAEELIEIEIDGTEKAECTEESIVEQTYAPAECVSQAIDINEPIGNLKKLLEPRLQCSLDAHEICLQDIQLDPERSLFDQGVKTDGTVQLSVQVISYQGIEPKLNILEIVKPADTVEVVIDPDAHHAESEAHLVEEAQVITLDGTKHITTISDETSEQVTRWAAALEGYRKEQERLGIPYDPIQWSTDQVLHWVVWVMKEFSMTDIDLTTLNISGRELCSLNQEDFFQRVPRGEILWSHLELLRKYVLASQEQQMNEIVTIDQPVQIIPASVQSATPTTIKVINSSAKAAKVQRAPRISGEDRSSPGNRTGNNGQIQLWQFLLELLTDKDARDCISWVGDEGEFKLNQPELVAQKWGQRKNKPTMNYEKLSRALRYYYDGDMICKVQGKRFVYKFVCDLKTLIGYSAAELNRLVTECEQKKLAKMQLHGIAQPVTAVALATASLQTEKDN
# Method in brief: as §1
# ERG = biological target: T4, ERG (Homo sapiens, UniProt P11308 1-479); settings: protein: recombinant; tags: N-terminal GST; dsDNA, one strand shown
# T4 sequence: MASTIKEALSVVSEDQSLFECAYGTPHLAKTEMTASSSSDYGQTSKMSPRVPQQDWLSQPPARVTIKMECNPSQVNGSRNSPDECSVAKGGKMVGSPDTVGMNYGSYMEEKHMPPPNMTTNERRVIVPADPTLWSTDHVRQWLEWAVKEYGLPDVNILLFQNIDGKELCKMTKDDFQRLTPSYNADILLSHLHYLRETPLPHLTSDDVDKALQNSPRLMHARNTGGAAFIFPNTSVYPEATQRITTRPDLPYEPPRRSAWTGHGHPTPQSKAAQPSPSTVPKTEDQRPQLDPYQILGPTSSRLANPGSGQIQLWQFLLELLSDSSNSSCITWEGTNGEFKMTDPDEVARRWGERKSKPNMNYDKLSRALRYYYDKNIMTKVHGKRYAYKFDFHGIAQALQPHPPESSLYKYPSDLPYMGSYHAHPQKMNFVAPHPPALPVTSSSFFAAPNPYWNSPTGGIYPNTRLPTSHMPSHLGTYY
# Method in brief: as §1
# ELF1 = ELF1 (Homo sapiens, UniProt P32519 1-619); settings: protein: recombinant; tags: N-terminal GST; dsDNA, one strand shown
# Method in brief: as §1
# EHF = biological target: T5, EHF (Homo sapiens, UniProt Q9NZC4 1-300); settings: protein: recombinant; tags: N-terminal GST; dsDNA, one strand shown
# T5 sequence: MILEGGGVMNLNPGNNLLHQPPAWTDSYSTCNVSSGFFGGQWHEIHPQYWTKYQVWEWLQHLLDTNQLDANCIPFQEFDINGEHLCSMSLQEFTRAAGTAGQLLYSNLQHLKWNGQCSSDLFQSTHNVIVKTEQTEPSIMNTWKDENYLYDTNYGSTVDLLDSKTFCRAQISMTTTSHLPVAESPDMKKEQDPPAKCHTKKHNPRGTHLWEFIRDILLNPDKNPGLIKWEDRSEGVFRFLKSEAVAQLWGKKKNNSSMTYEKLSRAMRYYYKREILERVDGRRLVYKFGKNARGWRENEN
# Method in brief: as §1
# SPI1 = SPI1 (Homo sapiens, UniProt P17947 1-270); settings: protein: recombinant; tags: N-terminal GST; dsDNA, one strand shown
# Method in brief: as §1
# SPIB = SPIB (Homo sapiens, UniProt Q01892 1-262); settings: protein: recombinant; tags: N-terminal GST; dsDNA, one strand shown
# Method in brief: as §1
# ELK3 = biological target: T6, ELK3 (Homo sapiens, UniProt P41970 1-407); settings: protein: recombinant; tags: N-terminal GST; dsDNA, one strand shown
# T6 sequence: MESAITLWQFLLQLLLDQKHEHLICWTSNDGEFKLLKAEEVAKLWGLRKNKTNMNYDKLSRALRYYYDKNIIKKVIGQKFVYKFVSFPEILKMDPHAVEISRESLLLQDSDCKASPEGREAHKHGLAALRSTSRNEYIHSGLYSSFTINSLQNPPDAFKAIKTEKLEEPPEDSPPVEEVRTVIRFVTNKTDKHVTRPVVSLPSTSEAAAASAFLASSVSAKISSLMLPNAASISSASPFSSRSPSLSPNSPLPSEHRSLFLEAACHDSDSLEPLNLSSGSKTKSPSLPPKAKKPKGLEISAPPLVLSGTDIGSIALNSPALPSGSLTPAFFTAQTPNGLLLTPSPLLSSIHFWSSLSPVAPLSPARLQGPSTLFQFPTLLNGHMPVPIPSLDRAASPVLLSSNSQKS
# Method in brief: as §1
# FEV = biological target: T7, FEV (Homo sapiens, UniProt Q99581 1-238); settings: protein: recombinant; tags: N-terminal GST; dsDNA, one strand shown
# T7 sequence: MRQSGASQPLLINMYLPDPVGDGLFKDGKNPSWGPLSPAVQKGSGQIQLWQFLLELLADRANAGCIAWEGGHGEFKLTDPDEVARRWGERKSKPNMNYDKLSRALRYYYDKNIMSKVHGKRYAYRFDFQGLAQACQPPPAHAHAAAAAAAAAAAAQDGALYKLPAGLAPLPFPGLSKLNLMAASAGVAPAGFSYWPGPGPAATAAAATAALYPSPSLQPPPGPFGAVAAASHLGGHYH
# Method in brief: as §1
# ETV5 = ETV5 (Homo sapiens, UniProt P41161 1-510); settings: protein: recombinant; tags: N-terminal GST; dsDNA, one strand shown
# Method in brief: as §1
# HSF1 = HSF1 (Homo sapiens, UniProt Q00613 1-529); settings: protein: recombinant; tags: N-terminal GST; chain copies: 3; dsDNA, one strand shown
# Method in brief: as §1
# SPIC = biological target: T8, SPIC (Homo sapiens, UniProt Q8N5J4 1-248); settings: protein: recombinant; tags: N-terminal GST; dsDNA, one strand shown
# T8 sequence: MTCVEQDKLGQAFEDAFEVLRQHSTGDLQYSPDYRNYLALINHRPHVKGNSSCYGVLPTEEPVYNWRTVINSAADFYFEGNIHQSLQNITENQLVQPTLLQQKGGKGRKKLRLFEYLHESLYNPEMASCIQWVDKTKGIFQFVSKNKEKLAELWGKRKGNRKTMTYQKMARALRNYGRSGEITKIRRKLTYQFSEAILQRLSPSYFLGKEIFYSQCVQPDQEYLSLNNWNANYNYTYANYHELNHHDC
# Method in brief: as §1
# ELF4 = ELF4 (Homo sapiens, UniProt Q99607 1-663); settings: protein: recombinant; tags: N-terminal GST; dsDNA, one strand shown
# Method in brief: as §1
# ELK4 = biological target: T9, ELK4 (Homo sapiens, UniProt P28324-2 1-405); settings: protein: recombinant; tags: N-terminal GST; dsDNA, one strand shown
# T9 sequence: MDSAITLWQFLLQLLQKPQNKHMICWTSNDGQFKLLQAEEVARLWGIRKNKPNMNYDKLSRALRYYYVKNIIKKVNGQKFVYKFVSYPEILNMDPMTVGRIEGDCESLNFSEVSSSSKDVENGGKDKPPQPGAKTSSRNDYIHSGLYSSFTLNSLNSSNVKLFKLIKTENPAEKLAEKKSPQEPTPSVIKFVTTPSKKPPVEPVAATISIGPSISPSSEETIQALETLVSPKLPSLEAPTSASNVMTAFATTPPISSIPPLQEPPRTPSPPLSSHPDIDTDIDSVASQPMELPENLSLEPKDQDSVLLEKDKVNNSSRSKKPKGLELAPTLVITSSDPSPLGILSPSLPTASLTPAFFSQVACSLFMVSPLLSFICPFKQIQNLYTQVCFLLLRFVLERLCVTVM
# Method in brief: as §1
# ETV2 = biological target: T10, ETV2 (Homo sapiens, UniProt O00321 1-342); settings: protein: recombinant; tags: N-terminal GST; dsDNA, one strand shown
# T10 sequence: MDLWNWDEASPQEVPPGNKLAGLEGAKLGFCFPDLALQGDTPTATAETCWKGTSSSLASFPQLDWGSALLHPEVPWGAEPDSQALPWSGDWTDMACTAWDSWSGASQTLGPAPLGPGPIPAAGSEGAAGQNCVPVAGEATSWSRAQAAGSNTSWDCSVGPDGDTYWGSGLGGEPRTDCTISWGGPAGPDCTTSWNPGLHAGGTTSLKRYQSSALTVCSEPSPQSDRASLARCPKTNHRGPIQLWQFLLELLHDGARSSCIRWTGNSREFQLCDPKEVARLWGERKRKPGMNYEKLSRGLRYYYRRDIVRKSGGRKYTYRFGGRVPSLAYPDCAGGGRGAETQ
# Method in brief: as §1
# ELF3 = biological target: T11, ELF3 (Homo sapiens, UniProt P78545 1-371); settings: protein: recombinant; tags: N-terminal GST; dsDNA, one strand shown
# T11 sequence: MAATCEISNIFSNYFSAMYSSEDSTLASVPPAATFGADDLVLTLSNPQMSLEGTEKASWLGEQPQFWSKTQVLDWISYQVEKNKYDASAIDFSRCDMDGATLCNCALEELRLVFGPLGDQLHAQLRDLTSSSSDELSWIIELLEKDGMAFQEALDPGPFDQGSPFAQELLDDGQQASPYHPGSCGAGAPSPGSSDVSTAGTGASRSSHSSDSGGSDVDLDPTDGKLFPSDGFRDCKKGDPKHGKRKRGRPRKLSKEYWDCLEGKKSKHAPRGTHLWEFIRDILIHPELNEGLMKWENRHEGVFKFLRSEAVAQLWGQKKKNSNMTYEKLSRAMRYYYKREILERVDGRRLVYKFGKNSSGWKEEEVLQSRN
# Method in brief: as §1
# CRX = CRX (Homo sapiens, UniProt O43186 1-299); settings: protein: recombinant; tags: N-terminal GST; dsDNA, one strand shown
# Method in brief: as §1
# ETV1 = ETV1 (Homo sapiens, UniProt P50549 1-477); settings: protein: recombinant; tags: N-terminal GST; dsDNA, one strand shown
# Method in brief: as §1
# Sequence of HSF1 (Q00613 whole entry): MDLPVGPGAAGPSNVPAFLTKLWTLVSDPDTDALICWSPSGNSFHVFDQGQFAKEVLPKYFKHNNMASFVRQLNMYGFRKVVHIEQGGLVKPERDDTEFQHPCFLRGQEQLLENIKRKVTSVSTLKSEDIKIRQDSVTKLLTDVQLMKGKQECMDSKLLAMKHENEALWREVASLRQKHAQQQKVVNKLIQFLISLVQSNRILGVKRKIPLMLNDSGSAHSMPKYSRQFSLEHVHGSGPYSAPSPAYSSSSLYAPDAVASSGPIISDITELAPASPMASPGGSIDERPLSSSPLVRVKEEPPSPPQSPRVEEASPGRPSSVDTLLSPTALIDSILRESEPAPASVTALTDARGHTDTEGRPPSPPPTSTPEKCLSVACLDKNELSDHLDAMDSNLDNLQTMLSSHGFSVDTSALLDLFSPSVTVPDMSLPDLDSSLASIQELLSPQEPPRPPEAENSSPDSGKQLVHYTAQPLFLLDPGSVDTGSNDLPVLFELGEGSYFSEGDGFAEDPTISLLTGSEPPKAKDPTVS
# Sequence of CRX (O43186 whole entry): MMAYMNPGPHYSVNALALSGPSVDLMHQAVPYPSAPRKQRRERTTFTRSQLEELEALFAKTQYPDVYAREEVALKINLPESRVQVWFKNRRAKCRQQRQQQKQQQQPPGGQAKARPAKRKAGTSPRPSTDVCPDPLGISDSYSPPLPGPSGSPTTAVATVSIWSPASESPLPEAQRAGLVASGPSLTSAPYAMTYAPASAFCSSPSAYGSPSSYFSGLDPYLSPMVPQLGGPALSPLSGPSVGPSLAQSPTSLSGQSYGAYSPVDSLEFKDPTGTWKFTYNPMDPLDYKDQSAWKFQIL
# Sequence of ELF1 (P32519 whole entry): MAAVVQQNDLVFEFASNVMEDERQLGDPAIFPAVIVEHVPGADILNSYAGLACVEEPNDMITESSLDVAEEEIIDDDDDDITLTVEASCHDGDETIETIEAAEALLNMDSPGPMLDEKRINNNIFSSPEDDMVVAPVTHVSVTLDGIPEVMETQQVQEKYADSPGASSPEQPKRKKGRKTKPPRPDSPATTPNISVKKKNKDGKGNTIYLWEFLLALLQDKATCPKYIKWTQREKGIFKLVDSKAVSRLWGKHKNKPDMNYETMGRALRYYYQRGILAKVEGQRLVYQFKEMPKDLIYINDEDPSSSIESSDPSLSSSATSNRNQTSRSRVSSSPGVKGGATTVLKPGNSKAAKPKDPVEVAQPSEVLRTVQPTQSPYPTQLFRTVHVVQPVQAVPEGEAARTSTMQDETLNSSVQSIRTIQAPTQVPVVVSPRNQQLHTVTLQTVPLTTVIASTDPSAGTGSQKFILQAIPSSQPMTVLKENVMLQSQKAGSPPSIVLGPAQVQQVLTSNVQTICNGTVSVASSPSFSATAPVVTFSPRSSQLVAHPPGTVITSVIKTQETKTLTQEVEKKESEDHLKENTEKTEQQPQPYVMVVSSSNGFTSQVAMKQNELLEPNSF
# Sequence of ETV1 (P50549 whole entry): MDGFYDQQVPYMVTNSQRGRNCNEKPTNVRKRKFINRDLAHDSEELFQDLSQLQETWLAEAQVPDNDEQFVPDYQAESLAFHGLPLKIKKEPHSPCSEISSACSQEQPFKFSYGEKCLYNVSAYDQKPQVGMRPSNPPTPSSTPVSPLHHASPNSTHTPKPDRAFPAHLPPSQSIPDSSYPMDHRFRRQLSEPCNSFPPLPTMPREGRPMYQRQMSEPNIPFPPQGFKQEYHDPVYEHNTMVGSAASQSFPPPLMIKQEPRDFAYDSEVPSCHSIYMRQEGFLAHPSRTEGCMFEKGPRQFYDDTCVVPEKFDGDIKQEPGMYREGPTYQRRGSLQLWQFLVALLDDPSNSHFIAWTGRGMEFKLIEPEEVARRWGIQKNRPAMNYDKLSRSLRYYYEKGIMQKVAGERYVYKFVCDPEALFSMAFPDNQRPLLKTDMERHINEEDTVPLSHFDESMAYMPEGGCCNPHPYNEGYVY
# Sequence of ETV5 (P41161 whole entry): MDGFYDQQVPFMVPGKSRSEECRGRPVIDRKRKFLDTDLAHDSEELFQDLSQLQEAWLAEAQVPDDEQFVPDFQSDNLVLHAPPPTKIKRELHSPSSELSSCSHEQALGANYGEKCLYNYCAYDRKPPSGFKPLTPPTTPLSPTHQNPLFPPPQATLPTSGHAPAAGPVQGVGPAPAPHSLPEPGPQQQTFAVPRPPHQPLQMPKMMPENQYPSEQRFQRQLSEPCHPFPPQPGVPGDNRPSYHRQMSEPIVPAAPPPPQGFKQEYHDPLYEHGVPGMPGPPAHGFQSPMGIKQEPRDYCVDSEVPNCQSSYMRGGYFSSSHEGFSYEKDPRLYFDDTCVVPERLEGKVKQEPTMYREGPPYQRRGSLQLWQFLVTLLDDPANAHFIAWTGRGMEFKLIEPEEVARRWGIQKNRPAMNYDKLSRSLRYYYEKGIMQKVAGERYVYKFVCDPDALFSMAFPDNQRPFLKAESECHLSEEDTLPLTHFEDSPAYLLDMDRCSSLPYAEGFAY
# Sequence of ELF4 (Q99607 whole entry): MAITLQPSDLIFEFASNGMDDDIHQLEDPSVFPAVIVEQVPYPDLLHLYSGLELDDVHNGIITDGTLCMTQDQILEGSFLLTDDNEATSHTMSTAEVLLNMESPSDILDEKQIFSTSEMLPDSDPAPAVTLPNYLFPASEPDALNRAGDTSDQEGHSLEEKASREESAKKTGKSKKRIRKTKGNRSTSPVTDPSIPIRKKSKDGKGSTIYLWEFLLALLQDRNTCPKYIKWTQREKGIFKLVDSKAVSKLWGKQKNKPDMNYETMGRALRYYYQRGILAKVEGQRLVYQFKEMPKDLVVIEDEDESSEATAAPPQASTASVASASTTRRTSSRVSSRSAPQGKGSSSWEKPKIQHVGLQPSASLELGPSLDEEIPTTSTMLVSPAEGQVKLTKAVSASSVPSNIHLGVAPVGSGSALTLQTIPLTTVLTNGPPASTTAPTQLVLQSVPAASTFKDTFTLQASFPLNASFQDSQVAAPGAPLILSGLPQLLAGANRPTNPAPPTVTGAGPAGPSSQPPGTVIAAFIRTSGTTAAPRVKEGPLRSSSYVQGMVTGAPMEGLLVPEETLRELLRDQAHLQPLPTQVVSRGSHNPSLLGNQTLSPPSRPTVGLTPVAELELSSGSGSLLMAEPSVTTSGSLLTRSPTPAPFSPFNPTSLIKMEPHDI
# Sequence of SPIB (Q01892 whole entry): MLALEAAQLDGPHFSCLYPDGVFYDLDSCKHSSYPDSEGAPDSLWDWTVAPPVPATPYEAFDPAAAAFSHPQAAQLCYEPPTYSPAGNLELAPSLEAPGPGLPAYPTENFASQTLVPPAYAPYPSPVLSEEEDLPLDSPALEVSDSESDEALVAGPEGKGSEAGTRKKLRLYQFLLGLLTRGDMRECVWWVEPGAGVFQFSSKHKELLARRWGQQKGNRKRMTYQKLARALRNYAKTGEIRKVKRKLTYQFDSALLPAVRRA
sequence,measurement,setting,value
CTGGAA,binding signal,FLI1,"1.22 fold enrichment (6-mer frequency, TF over GST control)"
same,binding signal,ELK1,"1.25 fold enrichment (6-mer frequency, TF over GST control)"
same,binding signal,GABPA,"1.33 fold enrichment (6-mer frequency, TF over GST control)"
same,binding signal,ERG,"1.27 fold enrichment (6-mer frequency, TF over GST control)"
same,binding signal,ELF1,"1.19 fold enrichment (6-mer frequency, TF over GST control)"
same,binding signal,EHF,"1.2 fold enrichment (6-mer frequency, TF over GST control)"
same,binding signal,SPI1,"1.26 fold enrichment (6-mer frequency, TF over GST control)"
same,binding signal,SPIB,"1.31 fold enrichment (6-mer frequency, TF over GST control)"
same,binding signal,ELK3,"1.31 fold enrichment (6-mer frequency, TF over GST control)"
same,binding signal,FEV,"1.2 fold enrichment (6-mer frequency, TF over GST control)"
same,binding signal,ETV5,"1.29 fold enrichment (6-mer frequency, TF over GST control)"
same,binding signal,HSF1,"4.43 fold enrichment (6-mer frequency, TF over GST control)"
same,binding signal,SPIC,"1.2 fold enrichment (6-mer frequency, TF over GST control)"
same,binding signal,ELF4,"1.23 fold enrichment (6-mer frequency, TF over GST control)"
same,binding signal,ELK4,"1.08 fold enrichment (6-mer frequency, TF over GST control)"
same,binding signal,ETV2,"1.43 fold enrichment (6-mer frequency, TF over GST control)"
same,binding signal,ELF3,"1.11 fold enrichment (6-mer frequency, TF over GST control)"
same,binding signal,CRX,"1.89 fold enrichment (6-mer frequency, TF over GST control)"
same,binding signal,ETV1,"1.32 fold enrichment (6-mer frequency, TF over GST control)"

# Source: paper PMC7862700, “An all-to-all approach to the identification of sequence-specific readers for epigenetic DNA modifications on cytosine”
